Rows were chosen to be rich in hits. Some 1% of all compounds tested hit in one or more screens of this group.
TSHR antagonist – antagonists of human thyroid stimulating hormone receptor | actives 0.2% (n = 330,000) | AID 504810 | activity change, negative = inhibition, % at 11.5 µM | TSHR-expressing cells, TSH-stimulated cAMP HTRF, 2 h; active compounds read low;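 active = activity change below a set negative limit, meaning inhibition stronger than a set level, cut at about -70% in these data; inconclusive = activity change between two set negative limits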; also: % is scaled to controls: 0 for no effect and ±100 for the full control effect
Target sequence (P16473 whole entry, looked up): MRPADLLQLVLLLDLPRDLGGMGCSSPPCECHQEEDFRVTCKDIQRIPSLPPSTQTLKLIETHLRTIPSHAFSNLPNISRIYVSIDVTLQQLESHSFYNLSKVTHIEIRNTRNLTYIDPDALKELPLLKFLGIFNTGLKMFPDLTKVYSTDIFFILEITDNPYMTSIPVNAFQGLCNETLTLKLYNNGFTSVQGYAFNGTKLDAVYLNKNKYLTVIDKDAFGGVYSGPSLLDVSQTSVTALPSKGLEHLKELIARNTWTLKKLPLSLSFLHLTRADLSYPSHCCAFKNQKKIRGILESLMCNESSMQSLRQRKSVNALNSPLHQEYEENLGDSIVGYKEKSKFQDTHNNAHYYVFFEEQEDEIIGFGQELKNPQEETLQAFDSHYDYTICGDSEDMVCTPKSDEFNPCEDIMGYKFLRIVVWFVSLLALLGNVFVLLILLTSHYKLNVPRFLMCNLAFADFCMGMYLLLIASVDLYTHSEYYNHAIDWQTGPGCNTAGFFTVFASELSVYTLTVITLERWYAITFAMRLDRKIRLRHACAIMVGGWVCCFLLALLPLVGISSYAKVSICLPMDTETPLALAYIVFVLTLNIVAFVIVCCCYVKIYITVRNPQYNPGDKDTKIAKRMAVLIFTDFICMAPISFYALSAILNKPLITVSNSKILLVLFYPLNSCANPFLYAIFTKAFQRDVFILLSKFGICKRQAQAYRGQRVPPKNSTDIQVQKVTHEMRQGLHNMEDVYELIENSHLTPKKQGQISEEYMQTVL
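Inhibition of cAMP made by TSHR-expressing cells under TSH stimulation (4nM final, EC80; 2 h, 37 deg C) is quantified with a one-step lysis HTRF kit, anti-cAMP cryptate versus cAMP-d2.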
gsp ag – agonists of gsp mutant (McCune-Albright syndrome). AID 624287. gsp mutant cells, cAMP HTRF, 30 min. Potency, µM (titrated, usually from 76.9 µM), for the others: top-dose activation (cAMP increase), actives largely listed as activators. actives 0.13% (n = 340,000); active = well fitted activation curve with a large enough effect; inconclusive = small, poorly fitted or top-dose-only effect, or another doubt; inactive = no such curve, though single readings can be large or run the other way; cell line not stated here;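 also: phosphodiesterase inhibitor Ro 20-1724 added with compounds to block cAMP breakdown; potency is read from the fitted curve at half-maximal effect; nearly all actives have a fitted effect of over 60% in size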
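Cells stably selected in G418 were plated at 2000/well, grown 16-24 hr, then given compounds in DMSO with the PDE inhibitor […] (300 uM solution added) for 30 min at 37C; cAMP was read by HTRF.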
RXFP1 ag – agonists of human relaxin receptor RXFP1. Q9HBX9. HEK293T-RXFP1 cAMP TR-FRET, 30 min; response scale: percent of porcine relaxin response, buffer zero. Potency, µM (highest dose often 57.5 µM), for inactives: top-dose activation, most hits filed as activators. actives 0.3% (n = 370,000). AID 2676; active = well fitted activation curve with a large enough effect; inconclusive = small, poorly fitted or top-dose-only effect; also: potency is read from the fitted curve at half-maximal effect; % is scaled to controls: 0 for no effect and ±100 for the full control effect; nearly all actives have a fitted effect of over 60% in size
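HEK293T cells stably expressing RXFP1 were pretreated with the PDE4 inhibitor Ro 20174, exposed to compounds for 30 min at 37C, lysed, and cAMP was read by TR-FRET. Data normalized to buffer (basal) and 29 nM porcine relaxin (100%).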
RXFP1 antagonist – blocks the human relaxin receptor RXFP1. HEK293-RXFP1, relaxin-stimulated cAMP HTRF, 30 min; active compounds read low. actives 0.59% (n = 350,000). activity change, negative = inhibition, % at 57.5 µM. Q9HBX9;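 active = activity change of -60% or lower, but not beyond a set lower limit; inconclusive = change between -60% and -40%, or beyond the set limit; inactive = change above -40%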; also: % is scaled to controls: 0 for no effect and ±100 for the full control effect
gsp antag – gsp mutant antagonism | actives 0.4% (n = 340,000) | AID 624288 | Potency, µM (highest dose often 76.9 µM), without a hit: at the highest dose activity change, negative = inhibition, most hits filed as inhibitors | gsp-mutant cells, cAMP HTRF, 30 min; calls by dose curve; cell line not stated here;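 also: intracellular cAMP measured with PDE inhibitor Ro 20-1724 present during compound exposure; potency is read from the fitted curve at half-maximal effect; % is scaled to controls: 0 for no effect and ±100 for the full control effect; nearly all actives have a fitted effect of over 65% in size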
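HTRF cAMP measurement after 30 min RT detection following 30 min, 37C compound treatment alongside […] (added as 300 uM solution) in G418-selected cells seeded at 2000/well and grown 16–24 h.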
Starred values were filed as active, the others as inactive; ? = inconclusive; · = not tested or not shown; + = active, no number; ! = repeats disagree; [ ] = another dose, or the depositor's remark.

SMILES	TSHR antagonist	gsp ag	RXFP1 ag	RXFP1 antagonist	gsp antag
CN(C)S(=O)(=O)c1cccc(-c2nn(-c3ccccc3)cc2/C=C2\SC(=S)NC2=O)c1	-73.6*	-49.1%	2.0%	-15.1	?
O=C(N/N=C\c1ccncc1)c1ccccc1O	37.9	-11.4%[15.4 µM]	2.4%	-0.7	3.7%
COc1cccc(CN2C(=O)C(C)N(C(=O)c3c(F)cccc3F)c3ccccc32)c1 (stereo not drawn)	-12.9	-19.0%	2.6%	-2.7	35.5µM*
O=C(NCc1cccc(Cl)c1)NCc1noc2ccccc12	·	·	0.2%	-24.9	·
C[C@@H](NC(=O)[C@@H]1Cc2ccccc2CN1)C(=O)NC1CCCCC1	-133.8*	-12.7%	1.1%	5.2	13.9%
COc1ccc(Oc2ccc(/C=C/C(=O)c3ccc(O)cc3)cc2[N+](=O)[O-])cc1	?	5.0%	-1.9%	-64.1*	-22.1%
Cc1cc(S(=O)(=O)N2CCN(c3ccccn3)CC2)ccc1F	39.9	?	0.3%	-1.1	-10.8%
O=C1OC(/C(=C\Nc2cc(Cl)ccc2O)[N+](=O)[O-])c2ccccc21 (stereo not drawn)	-3.0	19.3%[15.4 µM]	-0.2%	-82.1*	-23.6%
CC(C)Cn1c(-c2ccccc2F)n[nH]c1=S	-21.6	2.0%	5.6%	-9.5	-5.6%
CN(C)CCCNC(=S)NCC(c1ccc(Cl)cc1Cl)c1c[nH]c2ccccc12 (stereo not drawn)	3.9	11.8%[15.4 µM]	2.1%	-60.6*	9.2%
CC1CC(C)CN(C(=O)CCCn2c(=S)[nH]c3ccccc3c2=O)C1 (stereo not drawn)	10.3	-7.7%	-0.4%	-97.2*	-1.2%
N#Cc1ccc(-c2ccc(OCC(=O)NN=Cc3ccncc3)cc2)cc1	-12.6	7.6%	·	-27.7	35.5µM*
Cc1[nH]c(=S)c(C#N)c(C)c1C(=O)Nc1ccccc1	-4.9	?	3.2%	-6.3	9.9%
Cc1ccc(C2=NN(C(=O)CCCC(=O)O)C(c3ccco3)C2)cc1 (stereo not drawn)	-17.1	-5.6%[15.4 µM]	0.9%	-11.2	-8.4%
O=C(NC1CC(=O)N(c2ccc(F)cc2)C1)C1CCCC1 (stereo not drawn)	·	·	0.3%	-12.3	·
CC(=O)c1cc(CC(=O)N2CCc3c([nH]c4ccccc34)C2c2ccccn2)cs1 (stereo not drawn)	-7.1	-23.6%	0.5%	-6.2	-12.9%
O=C(COc1ccc2c(c1)oc(=O)c1ccccc12)NCCCN1CCOCC1	5.0	31.3%	2.1%	-2.8	+
CCOc1cc(/C=C2\CCC/C(=C\c3cc(Cl)c(O)c(OCC)c3)C2=O)cc(Cl)c1O	-24.6	5.3%	-0.2%	-68.8*	-25.5%
CCCOc1cccc(C2/C(=C(/O)c3ccc4c(c3)CC(C)O4)C(=O)C(=O)N2CCN2CCOCC2)c1 (stereo not drawn)	-11.4	?	25.1µM*	16.5	-3.1%
CC1CN(Cc2c(O)ccc3c(=O)c(-c4ccccc4)coc23)CC(C)O1 (stereo not drawn)	-14.0	8.0%[15.4 µM]	-1.2%	-2.6	-10.0%
CC(=O)c1sc(NC(=O)C2(F)C(F)(F)C(F)(F)C(F)(F)C(F)(F)C2(F)F)nc1C	-75.5*	11.7%	-0.9%	-32.1	?
O=C1/C(=C/c2ccsc2)CC/C1=C\c1cccs1	-12.9	·	·	·	·
Cc1nc2ccc(NC(=O)c3cccnc3)cc2s1	-4.0	-4.8%[15.4 µM]	6.8%	-1.5	15.6%
CC1=NN(c2ccccc2)C(=O)/C1=C/N(C)C	4.5	2.3%	0.0%	15.3	-1.0%
COc1ccc(N2CCN(C(=O)C3CCN(c4nc5ccc(C)cc5[nH]4)CC3)CC2)cc1	·	·	-0.9%	-25.3	·
SMILES	TSHR antagonist	gsp ag	RXFP1 ag	RXFP1 antagonist	gsp antag
CCOC(=O)C1=C(COC(=O)/C=C/c2ccc(OC)cc2)NC(=O)NC1C (stereo not drawn)	-12.0	-1.5%	-2.0%	-3.3	15.6%
COC(=O)CN1CCN(C(c2ccccc2)c2ccccc2)CC1	4.4	-27.2%	-0.7%	-8.9	-5.5%
CC(=O)/C=C/C=C1/C2CCC(C2)C1(C)C (stereo not drawn)	·	·	·	-19.9	·
Cc1ccc(CNC(=O)c2ccc3c(=O)n(-c4ccccc4)c(=O)[nH]c3c2)cc1	·	·	?	-8.2	·
CC(C)c1nn2c(=O)cc(COC(=O)c3ccc(NC(=O)CCc4ccccc4)cc3)nc2s1	·	·	18.4%	-4.6	·
CCc1ccccc1NC(=O)Cn1nnc(C(=O)NCc2ccco2)c1N	·	·	0.1%	·	·
O=C(CCCn1c(=S)[nH]c2ccccc2c1=O)NC1CCCCC1	-2.3	20.7%	2.7%	-111.3*	7.6%
CCOC(=O)N1CCN(C(=O)c2cc3cc(Cl)ccc3[nH]2)CC1	-6.3	-17.1%	6.4%	-0.4	50.1µM*
O=C(Nc1c2c(nn1-c1ccc(Cl)cc1)CS(=O)(=O)C2)c1cccc(F)c1	·	·	3.5%	·	·
CC(=O)N1c2ccc(S(=O)(=O)N3CCCCCC3)cc2CC1C(=O)NC(C)C (stereo not drawn)	·	·	2.8%	·	·
COc1cc(OC)c(NC(=O)Cn2cnc3sc(C)c(S(=O)(=O)N4CCOCC4)c3c2=O)cc1Cl	-97.2*	-15.8%	4.8%	-16.0	8.9%
Cc1ccc(S(=O)(=O)c2cc3cc(C(=O)Nc4ccc(C)cc4C)ccc3oc2=O)cc1	·	·	-4.1%	·	·
CC1CCC(C(C)C)C(OC(=O)Cn2c(-c3ccc(Br)cc3)[n+](C)c3ccccc32)C1 (stereo not drawn)	3.6	0.1%[15.4 µM]	0.0%	-81.3*!	7.4%
Cc1nc2ccccc2n1CC(=O)N/N=C\c1ccccn1	4.0	4.8%	0.5%	-1.8	12.1%
CCCCOc1c(C(=O)Nc2ccccc2)nnn1-c1ccccc1	1.0	-31.4%[15.4 µM]	1.2%	-87.0*	·
COc1cc(Cl)c(C)cc1Nc1nc2ccccc2n2cnnc12	·	·	-0.4%	·	·
C/C=C(/C(=C/C)c1ccc(OC(C)=O)cc1)c1ccc(OC(C)=O)cc1	·	·	·	-12.3	·
Cn1cc(S(=O)(=O)c2ccccc2)c(=O)c2cc(F)c(N3CCN(c4ccccc4)CC3)cc21	·	·	7.2%	-19.8	·
C=CCOc1cccc(C2/C(=C(\O)c3ccc4c(c3)OCCO4)C(=O)C(=O)N2CCN2CCOCC2)c1 (stereo not drawn)	-2.2	?	25.1µM*	55.8	17.3%
CN=c1scc(-c2ccccc2F)n1/N=C/c1ccc[nH]1	-2.9	?	0.7%	-4.7	0.0%
CS(=O)(=O)N(Cc1ccc(Cl)cc1)c1ccc(C(=O)N2CCN(c3ccccc3)CC2)cc1	-1.4	-41.7%	2.6%	7.5	-9.0%
CCN(CC)CC(=O)N1c2ccccc2Sc2ccccc21	-2.4	-2.5%	-2.1%	1.5	19.4%
Cc1ccc(CNc2ncnc3onc(C)c23)cc1	·	·	-1.1%	·	·
Cc1ccc(S(=O)(=O)N(CC(=O)Nc2ccccc2C(=O)O)c2ccc(Cl)cc2)cc1	-5.8	3.2%[15.4 µM]	4.1%	-76.3*	?
CCOc1ccc(C2C=C(c3ccccc3)Nc3nnnn32)cc1 (stereo not drawn)	-2.3	14.9%	-0.4%	-8.9	-18.0%
Cn1cccc1/C=N/n1c(-c2ccc(C(C)(C)C)cc2)n[nH]c1=S	14.2	-30.6%	4.9%	-64.3*	-18.5%
O=[N+]([O-])c1cccc(S(=O)(=O)Nc2ccc(-c3ccc(N4CCCC4)nn3)cc2)c1	-0.1	1.2%[15.4 µM]	-1.2%	-71.0*	-34.3%
CCCCCCCCCCCCCCCC[N+](C)(C)CC	-4.6	·	0.6%	-86.8*	7.4%
O=C(c1ccccc1F)N1c2nc(-c3ccco3)nn2C2(CCCCC2)[C@@H]2CCCC[C@@H]21	·	·	-1.0%	-65.5*	·
Cc1ccc(-c2csc(Nc3ccc(C(=O)O)cc3)[n+]2Cc2ccccc2)cc1	-39.0	-2.8%	12.5%	-26.3	-11.5%
